# Measurements taken from the supplement of paper PMC10127200.
# Counter-ions that a name gives are not always drawn.
# Test system: FB
# Assay: Euclidean distance of Cell Painting phenotypic profile (signed KS, 77 features) to DMSO centroid (dimensionless distance); 5 or 10 uM (library dependent); higher = stronger phenotypic change vs DMSO (phenoactivity)
# Conditions: 48 h
# Procedure, shortened: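 Library compounds were applied at 10 or 5 uM, depending on the library, with 0.1% DMSO final, for 48 h to five cancer lines and a healthy fibroblast line. After staining, cells were imaged confocally at 20X across 9 fields per well, and Harmony extracted 77 features, each scored as a signed Kolmogorov-Smirnov statistic against vehicle wells on the same plate. Phenoactivity is the Euclidean distance between each profile and the median vehicle profile, with profiles first plate-position corrected, correlation-weighted and averaged over replicates at the top dose.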
row,SMILES,Euclidean distance
1,CN1CCN(Cc2ccc(Nc3ncc(Cl)c(Nc4ccccc4S(=O)(=O)N(C)C)n3)cc2)CC1,2.93
2,O=C1c2c(O)ccc(O)c2C(=O)c2c(NCCNCCO)ccc(NCCNCCO)c21 [Mitoxantrone 2HCl],7.28
3,Oc1ccc(Cl)c2cccnc12 [Cloxiquine],2.66
4,CO[C@H]1C[C@@H]2CC[C@@H](C)[C@@](O)(O2)C(=O)C(=O)N2CCCC[C@H]2C(=O)O[C@H]([C@H](C)C[C@@H]2CC[C@@H](OP(C)(C)=O)[C@H](OC)C2)CC(=O)[C@H](C)/C=C(\C)[C@@H](O)[C@@H](OC)C(=O)[C@H](C)C[C@H](C)/C=C/C=C/C=C/1C [Ridaforolimus (Deforolimus. MK-8669)],2.88
5,CCN(CC)CC(=O)Nc1c(C)cccc1C [Lidocaine],0.913
6,O=C(O)c1cn(-c2ccc(F)cc2)c2cc(N3CCNCC3)c(F)cc2c1=O [Sarafloxacin HCl],0.799
7,C=CCN1CCCC1CNC(=O)c1cc2nn[nH]c2cc1OC (centres undefined) [Alizapride HCl],1.13
8,CCOc1ccc(Cc2cc([C@@H]3O[C@H](CO)[C@@H](O)[C@H](O)[C@H]3O)ccc2Cl)cc1 [Dapagliflozin propanediol monohydrate],0.967
9,C[C@@H]1O[C@@H]1P(=O)(O)O [Fosfomycin Disodium],0.793
10,CN[C@@H](C)C(=O)N[C@H](C(=O)N1CCC[C@H]1C(=O)Nc1snnc1-c1ccccc1)C1CCCCC1,1.38
11,COc1ccc2cc(C(=O)O)ccc2c1 [6-Methoxy-2-naphthoic acid],1.15
12,C[N+](C)(C)NCCC(=O)[O-] [Mildronate],1.1
13,Cc1c(F)cc(C(=O)NC2CC2)cc1-c1ccc(C(=O)NCC(C)(C)C)cn1,0.572
14,COc1cc2c(cc1OC)CC(=O)N(CCCN(C)C[C@H]1Cc3cc(OC)c(OC)cc31)CC2 [Ivabradine HCl],0.867
15,CN(C)CCc1c[nH]c2ccc(C[C@H]3COC(=O)N3)cc12 [Zolmitriptan],0.876
16,CC(=O)Oc1cc(C(F)(F)F)ccc1C(=O)O [Triflusal],0.956
17,COc1ccnc(C[S+]([O-])c2nc3cc(OC(F)F)ccc3[nH]2)c1OC (centres undefined) [Pantoprazole],0.822
18,COc1ccnc2[nH]cc(C(=O)C(=O)N3CCN(C(=O)c4ccccc4)C[C@H]3C)c12,0.737
19,COC1CCN(C(=O)c2cc(Cc3n[nH]c(=O)c4ccccc34)ccc2F)CC1,1.5
20,CSc1ccc2c(c1)N(CCC1CCCCN1C)c1ccccc1S2 (centres undefined) [Thioridazine hydrochloride],3.14

row,SMILES,Euclidean distance
1,CCOc1ccc2c(c1)C(C)=CC(C)(C)N2 [Ethoxyquin],1.62
2,Cc1[nH]c2ccccc2c1CCNCc1ccc(/C=C/C(=O)NO)cc1 [Panobinostat],3.48
3,COc1cccc2cc(-c3nc([C@H]4CC[C@H](C(=O)O)CC4)n4ncnc(N)c34)[nH]c12,3.76
4,O=C(O)c1ccc2nc(-c3cc(Cl)cc(Cl)c3)oc2c1 [Tafamidis],0.77
5,N#CC(c1ccc(Cl)cc1)c1c(Cl)cc(-n2ncc(=O)[nH]c2=O)cc1Cl (centres undefined) [Diclazuril],1.53
6,O=C(O)Cc1ccc(-c2ccccc2)cc1 [4-Biphenylacetic acid],1.66
7,CC1(C)S[C@@H]2[C@H](NC(=O)Cc3ccccc3)C(=O)N2[C@H]1C(=O)O [Benzylpenicillin potassium],0.93
8,C[C@H](CCC(=O)O)[C@H]1CC[C@H]2[C@@H]3[C@H](O)C[C@@H]4C[C@H](O)CC[C@]4(C)[C@H]3C[C@H](O)[C@]12C [Cholic acid],0.727
9,CCN1CCN(Cc2ccc(Nc3ncc(F)c(-c4cc(F)c5nc(C)n(C(C)C)c5c4)n3)nc2)CC1,4.66
10,O=C(O)c1cc(=O)c2ccccc2o1 [Chromocarb],1.04
11,CC1=CC(=O)c2ccccc2C1=O [Menadione],1.16
12,CC(C)C[C@H](NC(=O)[C@H]1O[C@@H]1C(=O)O)C(=O)NCCCCN=C(N)N,1.02
13,CC[C@@H]([C@H](C)O)n1ncn(-c2ccc(N3CCN(c4ccc(OC[C@@H]5CO[C@@](Cn6cncn6)(c6ccc(F)cc6F)C5)cc4)CC3)cc2)c1=O [Posaconazole],2.3
14,CN1C(=O)C(C)(C)Oc2c(-c3cn(C)c(=O)c4[nH]ccc34)cc(S(C)(=O)=O)cc21,3.94
15,O=C(O)c1ccc(-n2nc(-c3ccccc3O)nc2-c2ccccc2O)cc1 [Deferasirox],2.5
16,Cc1cccc(C)c1NC(=O)C1CCCCN1C (centres undefined) [Mepivacaine HCl],1.28
17,CC(=O)O/N=C1\C(=O)N(Cc2cc(Cl)ccc2Cl)c2ccc(Cl)cc21,0.682
18,Cc1cn([C@H]2C[C@H](N=[N+]=[N-])[C@@H](CO)O2)c(=O)[nH]c1=O [Zidovudine],1.2
19,NC(=O)c1ccc(OCCCN2CC3CCCC3C2)cc1 (centres undefined),1.36
